# Results: PubChem BioAssay (NCI)
# Compounds without any hit were thinned out: in the full panel of roughly 83,000, 20% have a hit.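 Single-concentration screen, 48 h exposure, 96-well plates. Endpoint: percent growth. Below 10 = active.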 A number with no mark means an inactive call. Calls of active or inactive are those of the source.
# What was measured:
# Assay in all cases: NCI-60 one-dose screen, 48 h (100 = growth as untreated, 0 = no growth, -100 = all killed)
# Details in all cases: 10 µM unless noted
# [1] = system: NCI-H23 lung
# [2] = system: NCI-H226 lung
# [3] = system: NCI-H322M lung
# [4] = system: HOP-62 NSCLC
# [5] = system: NCI-H460 lung
# [6] = system: HOP-92 NSCLC
# [7] = system: NCI-H522 lung
# [8] = system: A549/ATCC NSCLC
# [9] = system: 786-0 renal
# [10] = system: COLO 205 colon
SMILES,growth [1],growth [2],growth [3],growth [4],growth [5],growth [6] [%],growth [7],growth [8],growth [9],growth [10]
CC(=O)Nc1ccc(-c2cn(-c3cccc(C(=O)Nc4ccc(N5CCN(C)CC5)cc4)c3)nn2)cn1,67.4%,69.1%,96.2%,60%,90.4%,44.8,91.8%,76.1%,12.5%,72%
CC(=O)Nc1ccc(-n2cnc3cc(-c4ccc(O)cc4)ccc32)cc1C(F)(F)F,21.4%,44.8%,41.1%,34.4%,9.22% (active),44.8,-33.8% (active),19.4%,20.3%,43.8%
Nc1cc2ccccc2c(=O)n1NC(=O)c1ccc(I)cc1,97.3%,99.9%,98.6%,98.5%,100%,106,93.1%,94.6%,99.3%,105%
CC(C)CSc1nc(NCCc2c[nH]c3ccccc23)c(C#N)c(-c2ccc(F)cc2)n1,72.9%,44.9%,91.2%,34.9%,11.6%,50.9,62.4%,51.2%,67.9%,31.6%
CC1=C(C(=O)c2ccccc2)C(c2cccc(Cl)c2Cl)n2c(nc3ccccc32)N1 (configuration not stated),63%,7.18% (active),72%,14.9%,60.9%,18,49.9%,53.4%,37.9%,82.3%
O=C(Cn1c(/C=C/c2ccccc2)nc2ccccc2c1=O)Nc1ccc(Cl)cc1,59.8%,30.2%,74.8%,57.9%,38.7%,–,76.7%,33.8%,-48.9% (active),78.4%
CN(C)c1nc(NCCNS(=O)(=O)c2ccc(C3=Nc4c(N)nc(N)nc4NC(c4ccc(C(F)(F)F)cc4)C3)cc2)nc(Nc2ccc(F)cc2)n1 (configuration not stated),31.5%,24.3%,46.7%,56.1%,-7.38% (active),–,5.71% (active),45.8%,-35.4% (active),-83.5% (active)
CN(C)CCOc1ccc(C(=O)C2[C@H](c3ccc(Cl)cc3)[C@@H](c3ccccc3)NC23C(=O)Nc2ccc(Br)cc23)cc1 (some centres not stated),-2.68% (active),43.7%,53.7%,75.9%,-78.1% (active),–,-2.86% (active),4.59% (active),-72.5% (active),-69% (active)
COc1ccc(C2CC(c3ccc(S(=O)(=O)NCCNc4nc(Nc5ccc(F)cc5)nc(N(C)C)n4)cc3)=Nc3c(N)nc(N)nc3N2)cc1 (configuration not stated),90.4%,84.4%,96.6%,90.3%,73.6%,–,89.4%,91.3%,50.2%,–
COC1=C[C@]23CCC(=O)N2CCc2cc4c(cc2[C@@H]3[C@@H]1OC(=O)[C@H](C)O)OCO4,9.59% (active),11%,69.7%,46.6%,-5.4% (active),–,-48.1% (active),7.1% (active),22.7%,–
C=C1CCC2C3(C)COC(c4ccccc4)OC3CCC2(C)C1CC(Sc1ccccc1)C1=CCOC1=O (configuration not stated),44.2%,10.6%,80.5%,88.6%,84.6%,–,3.01% (active),35.3%,52.3%,71.3%
COc1ccc(-c2nc3cc(C)ccc3n2CC(=O)N=Nc2c(O)[nH]c3ccc(Cl)cc23)cc1,-62.9% (active),-34.1% (active),10.1%,-50.4% (active),10.6%,–,14.9%,-62.4% (active),11%,-39.7% (active)
Cc1ccc(C(=O)NN2C(=O)/C(=C/C=C/c3ccc([N+](=O)[O-])o3)SC2=S)cc1,-84% (active),-95.6% (active),-76.9% (active),-70% (active),-57.6% (active),–,-90.7% (active),-76.5% (active),-86% (active),-83.9% (active)
CN(C)c1nc(NCCNS(=O)(=O)c2ccc(C(=O)/C=C/c3ccc(Cl)cc3)cc2)nc(Nc2ccc(F)cc2)n1,-38.6% (active),-53.3% (active),6.91% (active),15.4%,-67.9% (active),–,-87.4% (active),-23.5% (active),-86% (active),-82.9% (active)
CC(=O)c1cc(C(=O)c2ccccc2)n2c1ccc1ccccc12,105%,94%,94.3%,87.5%,111%,–,97.4%,108%,98.7%,110%
Cn1cc(-c2cc(N)n3nc(-c4c[nH]c5ccccc45)cc3n2)c2cc(Br)cnc21,-63.8% (active),-33.1% (active),-50.8% (active),-51.2% (active),-65.1% (active),–,-75.4% (active),-33% (active),-77% (active),-89.3% (active)
COc1cc(OC)c2c3nc4cc(C)c(C)cc4nc3n(CCN(C)C)c2c1,67.4%,72.4%,73.3%,70.9%,53.7%,–,56.2%,8.98% (active),50.7%,–
NS(=O)(=O)c1ccc(-n2cc(-c3cccc(NC(=O)c4cc(Cl)cc(Cl)c4)c3)nn2)cc1,41.2%,105%,68.8%,51.2%,43.7%,–,75.5%,27.1%,79.9%,76.4%
CC12CC[C@@H]3[C@]4(C)COC(c5cn[nH]c5-c5ccc(Cl)cc5)O[C@@H]4CC[C@@]3(C)[C@@H]1CC(C1=CCOC1=O)O2 (some centres not stated),51.9%,45.5%,58.2%,62.7%,29.8%,–,20.9%,34%,57.1%,–
COc1c(F)ccc(C(=O)Nc2ccc3nc(NC(=O)C4CCCN(S(=O)(=O)c5ccc(Cl)cc5)C4)sc3c2)c1F (configuration not stated),85.7%,76%,86.6%,102%,81.3%,–,76.6%,65.6%,54.7%,77.8%
CCOC(=O)c1ccc(Nc2nc(NN)nc(-c3ccc(F)cc3)c2C#N)cc1,110%,116%,109%,103%,112%,–,98.5%,105%,103%,119%
O=C(Cn1c(/C=C/c2ccccc2)nc2ccccc2c1=O)Nc1ccccc1,90.2%,60%,87.5%,57.5%,43.2%,–,57.2%,38.2%,1.52% (active),79.3%
Cn1cc(-c2cc3nc(-c4cn(C)c5ncc(Br)cc45)cc(N)n3n2)c2cc(Cl)ccc21,-77% (active),-40.8% (active),-73.1% (active),-78.1% (active),-69.9% (active),–,-79.8% (active),-75.2% (active),-65.3% (active),-77.6% (active)
COc1c(F)ccc(C(=O)Nc2ccc3nc(NC(=O)C4CCCN(S(=O)(=O)c5ccc(Br)c(F)c5)C4)sc3c2)c1F (configuration not stated),87.3%,80.8%,94.5%,105%,84.1%,–,81.9%,73.7%,52.7%,81.8%
COc1ccc(/C=C/c2nc3ccccc3c(=O)n2CC(=O)Nc2ccc(Cl)cc2)cc1,60.7%,30.4%,88.8%,8.06% (active),22.6%,–,64.1%,23%,27.5%,–
Cc1nc(Nc2ccccn2)sc1C(=O)CC(SCC(=O)Nc1ccc(Cl)cc1)c1ccccc1F (configuration not stated),-0.749% (active),48%,19.6%,10.1%,6.78% (active),–,-12.8% (active),6.38% (active),10.9%,-49.7% (active)
CN(C)c1nc(NCCNS(=O)(=O)c2ccc(C3=Nc4c(N)nc(N)nc4NC(c4ccc(Cl)cc4)C3)cc2)nc(Nc2ccc(F)cc2)n1 (configuration not stated),50.8%,54.7%,66%,80.3%,19.4%,–,40.1%,62.7%,24.3%,3.23% (active)
CC(C)(C)OC(=O)/C=C/c1cccc2c1C(=O)NC(C)(c1cc3cc(Cl)ccc3oc1=O)N2 (configuration not stated),53%,50.6%,60.9%,64%,43.9%,–,34.9%,27.4%,54.5%,19.4%
